Data as given in the supplement of paper PMC11732987, “Enantioselective OTUD7B fragment discovery through chemoproteomics screening and high-throughput optimisation” (Communications Chemistry, 2025).

How the values were obtained:
Assay in all cases: log2 ratio of Biotin-Ahx-Ub-VS probe labelling (fragment/DMSO); higher = less target engagement (more negative = stronger competition), active = hit call of the paper (q ≤ 0.05, log2 ratio ≤ -1)
Details in all cases: compound concentration: 200 uM; treatment time: 3 h
ALG13 = target: T1, ALG13 (UniProt Q9NP73)
T1 sequence (whole entry): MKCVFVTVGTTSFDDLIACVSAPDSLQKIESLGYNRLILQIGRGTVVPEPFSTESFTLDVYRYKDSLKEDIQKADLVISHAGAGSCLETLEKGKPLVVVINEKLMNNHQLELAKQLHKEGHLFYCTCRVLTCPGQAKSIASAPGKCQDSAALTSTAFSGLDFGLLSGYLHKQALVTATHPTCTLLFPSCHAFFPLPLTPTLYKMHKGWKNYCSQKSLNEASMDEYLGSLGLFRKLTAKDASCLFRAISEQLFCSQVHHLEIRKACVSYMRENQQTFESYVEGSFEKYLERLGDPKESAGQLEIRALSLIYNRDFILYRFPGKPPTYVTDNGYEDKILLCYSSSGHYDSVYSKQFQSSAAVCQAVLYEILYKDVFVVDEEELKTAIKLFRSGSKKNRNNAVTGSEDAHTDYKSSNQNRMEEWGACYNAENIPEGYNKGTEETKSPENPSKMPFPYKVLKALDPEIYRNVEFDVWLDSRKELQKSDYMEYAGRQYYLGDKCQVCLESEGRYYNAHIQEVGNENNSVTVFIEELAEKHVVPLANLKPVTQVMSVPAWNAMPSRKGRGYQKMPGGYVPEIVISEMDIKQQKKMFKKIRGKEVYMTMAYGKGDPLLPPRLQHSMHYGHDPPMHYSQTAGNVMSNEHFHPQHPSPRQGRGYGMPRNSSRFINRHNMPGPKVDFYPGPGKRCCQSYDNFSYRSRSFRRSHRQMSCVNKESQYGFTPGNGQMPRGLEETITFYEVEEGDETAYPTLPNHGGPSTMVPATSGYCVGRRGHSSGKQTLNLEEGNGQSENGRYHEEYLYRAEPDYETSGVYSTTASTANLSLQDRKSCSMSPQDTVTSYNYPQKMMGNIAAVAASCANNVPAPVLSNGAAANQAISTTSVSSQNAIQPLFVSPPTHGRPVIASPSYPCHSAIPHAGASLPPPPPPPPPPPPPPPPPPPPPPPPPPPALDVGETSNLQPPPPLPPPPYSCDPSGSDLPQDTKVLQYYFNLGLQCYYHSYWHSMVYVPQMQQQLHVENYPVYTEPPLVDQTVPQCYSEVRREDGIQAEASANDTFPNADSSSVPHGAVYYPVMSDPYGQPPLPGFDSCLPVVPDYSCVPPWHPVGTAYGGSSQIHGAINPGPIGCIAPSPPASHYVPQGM
In short: (§1)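 In triplicate, 495 µg of HEK293T lysate per sample was incubated with fragment at 200 µM or vehicle for 3 h. Biotin-Ahx-Ub-VS was then added to 0.5 µM final for 1 h, and labelled DUBs were captured with NeutrAvidin, digested with LysC and trypsin, and measured by diaPASEF LC-MS/MS. Data are average log2 fragment/vehicle ratios by unpaired t-test from global-median-normalised Spectronaut label-free quantities, restricted to proteins with ≥2 unique peptides.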

ATXN3 = ATXN3 (UniProt P54252)
In short: as §1

BAP1 = target: T2, BAP1 (UniProt Q92560)
T2 sequence (whole entry): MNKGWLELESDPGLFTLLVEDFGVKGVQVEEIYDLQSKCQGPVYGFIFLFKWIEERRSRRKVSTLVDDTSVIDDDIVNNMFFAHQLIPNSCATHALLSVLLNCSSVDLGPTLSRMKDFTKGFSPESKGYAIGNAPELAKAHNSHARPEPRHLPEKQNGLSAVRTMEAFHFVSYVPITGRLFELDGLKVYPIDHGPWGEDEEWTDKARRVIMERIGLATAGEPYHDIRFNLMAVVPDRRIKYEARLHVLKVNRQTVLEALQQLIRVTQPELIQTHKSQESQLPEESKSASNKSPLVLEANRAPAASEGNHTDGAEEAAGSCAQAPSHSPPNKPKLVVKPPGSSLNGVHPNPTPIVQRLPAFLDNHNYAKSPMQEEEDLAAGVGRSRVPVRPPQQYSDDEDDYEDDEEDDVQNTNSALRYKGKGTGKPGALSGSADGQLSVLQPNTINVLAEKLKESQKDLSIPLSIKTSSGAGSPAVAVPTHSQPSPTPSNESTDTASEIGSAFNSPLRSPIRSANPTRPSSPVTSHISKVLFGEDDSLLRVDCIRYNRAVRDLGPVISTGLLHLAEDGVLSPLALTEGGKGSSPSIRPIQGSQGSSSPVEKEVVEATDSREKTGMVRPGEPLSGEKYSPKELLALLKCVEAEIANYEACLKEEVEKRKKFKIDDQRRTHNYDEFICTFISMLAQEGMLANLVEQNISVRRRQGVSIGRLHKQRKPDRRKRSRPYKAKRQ
In short: as §1

EIF3F = EIF3F (UniProt O00303)
In short: as §1

EIF3H = EIF3H (UniProt O15372)
In short: as §1

FAM105A = target: T3, FAM105A (UniProt Q9NUU6)
T3 sequence (whole entry): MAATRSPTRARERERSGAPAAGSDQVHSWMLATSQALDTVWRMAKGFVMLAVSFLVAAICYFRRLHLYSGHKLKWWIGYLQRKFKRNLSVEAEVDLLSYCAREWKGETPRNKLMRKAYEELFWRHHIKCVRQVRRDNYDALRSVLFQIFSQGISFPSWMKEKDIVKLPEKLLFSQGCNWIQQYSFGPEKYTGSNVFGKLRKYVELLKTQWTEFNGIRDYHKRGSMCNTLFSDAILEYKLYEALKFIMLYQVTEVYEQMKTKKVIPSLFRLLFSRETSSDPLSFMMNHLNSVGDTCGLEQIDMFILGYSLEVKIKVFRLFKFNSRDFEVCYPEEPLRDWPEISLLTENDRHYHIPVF
In short: as §1

OTUB1 = OTUB1 (UniProt Q96FW1)
In short: as §1

OTUD4 = target: T4, OTUD4 (UniProt Q01804)
T4 sequence (whole entry): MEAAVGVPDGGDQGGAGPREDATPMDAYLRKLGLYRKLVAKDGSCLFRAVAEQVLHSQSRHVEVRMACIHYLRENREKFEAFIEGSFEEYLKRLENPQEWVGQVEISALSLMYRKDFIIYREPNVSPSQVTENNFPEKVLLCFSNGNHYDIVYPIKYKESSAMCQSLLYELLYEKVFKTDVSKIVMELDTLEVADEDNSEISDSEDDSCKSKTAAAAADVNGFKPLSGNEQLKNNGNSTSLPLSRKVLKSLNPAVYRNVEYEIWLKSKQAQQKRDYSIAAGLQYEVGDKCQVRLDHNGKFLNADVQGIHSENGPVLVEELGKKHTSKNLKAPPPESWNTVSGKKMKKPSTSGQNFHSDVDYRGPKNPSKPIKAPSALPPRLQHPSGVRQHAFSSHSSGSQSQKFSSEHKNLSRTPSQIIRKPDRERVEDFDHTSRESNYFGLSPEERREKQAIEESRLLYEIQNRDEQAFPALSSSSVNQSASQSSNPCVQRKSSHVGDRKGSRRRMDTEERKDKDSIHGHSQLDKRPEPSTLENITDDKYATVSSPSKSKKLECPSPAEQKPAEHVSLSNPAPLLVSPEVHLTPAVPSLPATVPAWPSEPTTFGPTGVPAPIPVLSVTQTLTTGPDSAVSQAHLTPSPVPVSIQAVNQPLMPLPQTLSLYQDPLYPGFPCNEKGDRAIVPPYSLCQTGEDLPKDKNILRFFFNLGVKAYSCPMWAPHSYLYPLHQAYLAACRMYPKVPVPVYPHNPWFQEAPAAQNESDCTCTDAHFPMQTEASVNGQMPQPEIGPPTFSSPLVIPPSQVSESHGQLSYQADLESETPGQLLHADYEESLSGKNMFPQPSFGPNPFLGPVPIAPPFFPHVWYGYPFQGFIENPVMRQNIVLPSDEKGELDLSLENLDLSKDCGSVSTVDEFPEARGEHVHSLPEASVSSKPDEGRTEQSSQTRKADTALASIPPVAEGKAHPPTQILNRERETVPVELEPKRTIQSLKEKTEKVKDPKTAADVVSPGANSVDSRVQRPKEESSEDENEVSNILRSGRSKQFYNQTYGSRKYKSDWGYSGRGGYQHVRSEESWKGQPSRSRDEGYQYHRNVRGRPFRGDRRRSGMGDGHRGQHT
In short: as §1

OTUD5 = target: T5, OTUD5 (UniProt Q96G74)
T5 sequence (whole entry): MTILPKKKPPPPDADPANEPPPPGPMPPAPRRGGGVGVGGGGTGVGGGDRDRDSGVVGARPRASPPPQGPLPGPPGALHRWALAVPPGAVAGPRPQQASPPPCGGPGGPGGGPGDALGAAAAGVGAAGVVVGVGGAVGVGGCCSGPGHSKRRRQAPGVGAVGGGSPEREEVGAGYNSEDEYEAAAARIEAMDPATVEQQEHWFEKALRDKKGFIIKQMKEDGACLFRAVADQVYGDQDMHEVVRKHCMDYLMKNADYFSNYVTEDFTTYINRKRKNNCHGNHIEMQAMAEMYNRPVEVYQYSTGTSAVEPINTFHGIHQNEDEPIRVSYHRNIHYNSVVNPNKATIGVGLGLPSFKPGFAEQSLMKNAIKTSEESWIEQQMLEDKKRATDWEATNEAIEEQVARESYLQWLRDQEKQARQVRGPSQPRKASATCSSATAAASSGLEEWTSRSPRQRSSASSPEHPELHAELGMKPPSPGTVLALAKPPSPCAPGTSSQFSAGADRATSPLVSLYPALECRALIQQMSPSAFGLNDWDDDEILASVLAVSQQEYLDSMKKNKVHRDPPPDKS
In short: as §1

Measured: log2 ratio of Biotin-Ahx-Ub-VS probe labelling

EIF3F, sequence (O00303 whole entry): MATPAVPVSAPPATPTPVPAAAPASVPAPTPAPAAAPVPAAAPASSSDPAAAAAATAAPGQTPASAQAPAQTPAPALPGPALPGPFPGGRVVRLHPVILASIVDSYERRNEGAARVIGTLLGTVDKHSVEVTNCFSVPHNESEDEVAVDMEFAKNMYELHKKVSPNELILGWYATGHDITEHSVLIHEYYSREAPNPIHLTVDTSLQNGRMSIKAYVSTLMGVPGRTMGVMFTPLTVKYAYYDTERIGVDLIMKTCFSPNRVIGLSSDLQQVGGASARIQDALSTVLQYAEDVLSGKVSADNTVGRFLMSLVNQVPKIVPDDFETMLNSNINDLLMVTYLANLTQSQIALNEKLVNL
OTUB1, sequence (Q96FW1 whole entry): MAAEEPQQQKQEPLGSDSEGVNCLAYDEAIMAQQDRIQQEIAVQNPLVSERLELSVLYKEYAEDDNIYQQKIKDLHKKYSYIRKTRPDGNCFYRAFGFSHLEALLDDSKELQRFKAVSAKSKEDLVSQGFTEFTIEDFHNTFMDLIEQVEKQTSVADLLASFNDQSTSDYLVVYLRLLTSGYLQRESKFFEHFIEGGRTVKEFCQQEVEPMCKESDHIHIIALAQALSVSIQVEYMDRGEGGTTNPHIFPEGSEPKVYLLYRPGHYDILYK
ATXN3, sequence (P54252 whole entry): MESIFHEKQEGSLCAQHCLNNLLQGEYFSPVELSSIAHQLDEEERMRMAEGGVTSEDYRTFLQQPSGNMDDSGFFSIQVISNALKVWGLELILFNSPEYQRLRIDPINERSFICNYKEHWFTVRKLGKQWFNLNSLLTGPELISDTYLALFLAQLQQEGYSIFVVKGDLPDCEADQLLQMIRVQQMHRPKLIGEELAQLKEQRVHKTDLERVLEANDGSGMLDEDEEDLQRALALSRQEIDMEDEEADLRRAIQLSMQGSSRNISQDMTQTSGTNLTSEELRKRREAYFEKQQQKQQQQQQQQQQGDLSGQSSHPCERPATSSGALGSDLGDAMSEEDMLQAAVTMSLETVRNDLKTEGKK
EIF3H, sequence (O15372 whole entry): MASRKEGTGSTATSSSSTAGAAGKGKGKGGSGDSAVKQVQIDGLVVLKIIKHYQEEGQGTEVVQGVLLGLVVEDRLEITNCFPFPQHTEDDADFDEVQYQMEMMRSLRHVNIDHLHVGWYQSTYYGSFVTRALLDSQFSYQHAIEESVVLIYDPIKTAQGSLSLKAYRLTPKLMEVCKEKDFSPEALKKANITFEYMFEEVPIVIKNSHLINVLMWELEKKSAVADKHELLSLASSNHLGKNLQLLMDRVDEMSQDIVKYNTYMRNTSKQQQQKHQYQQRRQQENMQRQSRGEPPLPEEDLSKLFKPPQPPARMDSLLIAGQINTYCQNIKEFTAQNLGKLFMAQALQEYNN

Cc1cccc2nc(CCNC(=O)CCl)cn12.Cl
inactive: ALG13 -0.496 | ATXN3 -0.436 | BAP1 -0.904 | EIF3F -0.438 | EIF3H -0.726 | FAM105A -0.0367 | OTUB1 -0.236 | OTUD4 -0.21 | OTUD5 -0.495
